Common to all, as to assay type: functional
Assay [1] concerns the target Solute carrier family 2, facilitated glucose transporter member 1 (Homo sapiens) (UniProt P11166). Kind of assay: ST_JUDE_LEISH: Cytotoxicity at 2uM final concentration against transgenic Leishmania Mexicana promastigotes LmGLUT1 that are glucose transport deficient and complemented with the human glucose transporter GLUT1. Activity is measured by DNA content using SYBR green in vitro.

The target of assay [2] is Hexose transporter 1 (Plasmodium falciparum) (UniProt O97467). Description: ST_JUDE_LEISH: Cytotoxicity at 2uM final concentration against transgenic Leishmania Mexicana promastigotes LmPfHT that are glucose transport deficient and complemented with the Plasmodium falciparum hexose transporter. Activity is measured by DNA content using SYBR green in vitro.
Assay [3] has as its target Glucose transporter (Leishmania mexicana) (UniProt O61059). Kind of assay: ST_JUDE_LEISH: Cytotoxicity at 2uM final concentration against transgenic Leishmania Mexicana promastigotes LmGT2 that are glucose transport deficient and complemented with the L. Mexicana glucose transporter 2. Activity is measured by DNA content using SYBR green in vitro.

Chain of Solute carrier family 2, facilitated glucose transporter member 1 (Homo sapiens) (P11166 whole entry): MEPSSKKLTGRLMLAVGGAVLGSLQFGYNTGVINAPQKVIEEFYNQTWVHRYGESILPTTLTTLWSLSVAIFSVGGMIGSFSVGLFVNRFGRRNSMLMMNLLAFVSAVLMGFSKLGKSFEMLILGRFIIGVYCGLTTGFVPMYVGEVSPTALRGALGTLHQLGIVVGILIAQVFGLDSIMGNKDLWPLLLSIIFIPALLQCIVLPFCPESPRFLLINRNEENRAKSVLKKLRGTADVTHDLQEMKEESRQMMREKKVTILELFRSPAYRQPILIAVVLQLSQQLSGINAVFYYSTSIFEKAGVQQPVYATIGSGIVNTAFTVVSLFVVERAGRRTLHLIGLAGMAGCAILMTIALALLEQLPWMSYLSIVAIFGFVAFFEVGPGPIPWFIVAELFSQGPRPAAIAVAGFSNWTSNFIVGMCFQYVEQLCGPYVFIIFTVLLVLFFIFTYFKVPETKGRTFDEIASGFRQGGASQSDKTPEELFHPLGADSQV

In the case of `Cc1cc(N[C@@H](CC(C)C)C(=O)NCCc2ccccc2)nc(Nc2ccccc2)n1`, the values for the inhibition in assay [1], in assay [2] and in assay [3] were 4.26%, 5.37% and 2.63%, respectively.
For `CC(C)(C)c1ccc(NC(=O)Nc2ccc(Cn3ncc(N4CCCNCC4)c(Cl)c3=O)cc2)cc1`, the inhibition in assay [1] was 6.36%; in assay [2] it was 6.82%; in assay [3], 3.41%.
On the same counts, the results for `COc1ccc(Cl)cc1N1CCN(CCCNC(=O)c2ccc(-c3nc4cc(Cl)c(F)cc4[nH]3)cc2)CC1` are 2.81%, 2.7% and 3.92%.
Consider `CCOC(=O)C1CCN(CCOc2cc(NC(=O)/C=C/c3ccccc3Cl)ccc2Br)CC1`, for which the inhibition in assay [1] came out at 8.71%; in assay [2], 6.51%; in assay [3] it was 7.58%.
The corresponding values for `Cc1ccc(-n2c(Sc3ncnc4sccc34)nnc2N2CCCC2)cc1` are 2.72%, 2.48% and 1.41%.
On the same counts, the results for `COc1cc(CNCCCNc2nc3ncccc3[nH]2)c2[nH]cc(Br)c2c1` are 23.9%, 43.1% and 21.6%.
For `COc1ccc(CN2CCCN(Cc3ccc(C(=O)Nc4ccc(Cl)cc4)cc3)CC2)cc1`, the values for the inhibition in assay [1], in assay [2] and in assay [3] were 4.35%, 5.51% and 6.65%, respectively.
On the same counts, the results for `O=C(NCCCCN1CCC(c2ccc(Br)cc2)CC1)c1ccc(NC(=O)c2ccc(Cl)cc2)cc1` are -0.29%, 0.2% and -1.89%.
With `Cc1cnc(Nc2cccnc2)nc1Nc1ccccc1C(=O)NC(C)C`, the values for the inhibition in assay [1], in assay [2] and in assay [3] were 1.01%, 1.12% and 2.25%, respectively.
`O=C(Nc1ccc(Cl)cc1)c1ccc(CN2CCCN(Cc3ccsc3)CC2)cc1`: the inhibition in assay [1] worked out at 2.78%; in assay [2] it was 1.42%; in assay [3], 7.21%.
On to `CCOc1cc2ncnc(Nc3ccc(OCc4c(F)cccc4F)c(OC)c3)c2cc1OCC`, for which the inhibition in assay [1] came out at 4.53%; in assay [2], 2.29%; in assay [3] it was 0.2%.
For `CN(C)c1ccc2c(c1)Sc1cc(N(C)C)ccc1N2C(=O)CCCC(=O)O`, the inhibition in assay [1] is 5.15%; in assay [2] it was 1.94%; in assay [3], -0.96%.
With `COc1ccc2c(=NN=Cc3cccc(F)c3)cc(C)[nH]c2c1`, the inhibition is -1.29% in assay [1], 4.27% in assay [2] and 1.95% in assay [3].
On the same counts, the results for `O=C(CSc1nccn1C1CCCC1)Nc1cc(C(F)(F)F)ccc1Cl` are 1.51%, 2.58% and 2%.
On to `Nc1nccc2ccc(Oc3ccncc3)cc12`, for which the inhibition in assay [1] was 2.47%; in assay [2] it was 3.29%; in assay [3] it was 4.2%.
The corresponding values for `CNC(=N)c1ccc(NC(=O)Nc2ccc(C(=N)NC)cc2)cc1` are 4.64%, 1.88% and 3.62%.
On the same counts, the results for `COc1cccc(CN2CCC3(CC2)CN(C(=O)Nc2ccc(Cl)c(Cl)c2)C3)c1` are 2.87%, 3.53% and 3.35%.
`CN1CCN(c2cc3c(cc2Cl)CCN3C(=O)Cc2ccc(NC(=O)Nc3cccc4ccccc34)cc2)CC1`: the figures for the inhibition in assay [1], in assay [2] and in assay [3] were 0.87%, 1.55% and -1.64%, respectively.
The corresponding values for `O=C(/C=C/c1ccc(C(F)(F)F)cc1)NCCCCCN1CCCN(C(=O)Nc2cccc(Cl)c2)CC1` are -0.19%, -1.13% and 1.47%.
On the same counts, the results for `CCn1ccc2c(N3CCCCS3(=O)=O)cc(C(=O)N[C@@H](Cc3ccccc3)[C@H](O)CNC(C)(C)CCCC(C)C)cc21` are 2.17%, 1.95% and 5.14%.
Regarding `FC(F)(F)c1ccc(Nc2nnnc3ccccc23)cc1`, the values for the inhibition in assay [1], in assay [2] and in assay [3] were 7.74%, 7.45% and 6.1%, respectively.
Regarding `NCC1CCCN1Cc1ccc(-c2ccc(-c3nc4ccccc4[nH]3)s2)cc1` (centres undefined), the figures for the inhibition in assay [1], in assay [2] and in assay [3] were -0.41%, -0.71% and -0.41%, respectively.
Consider `COc1ccc2nccc([C@@H](O)CN3CCC(NC(=O)c4[nH]c5ccccc5c4-c4ccccc4)CC3)c2c1`, for which the inhibition in assay [1] turned out to be 28.3%; in assay [2], 49.7%; in assay [3] it was 12.8%.
The corresponding values for `C#CCOc1ccccc1CN1CCC(N2CCc3cc(NC(=O)c4cc(C)on4)ccc32)C1` (centres undefined) are 2.61%, 1.64% and 4.74%.
The corresponding values for `CN(CCCNc1ccc(C(=O)Nc2ccc(C(F)(F)F)cc2)cc1[N+](=O)[O-])Cc1ccccc1` are 1.17%, -0.19% and -3.45%.
The corresponding values for `CCOc1c(CCNCCCCNCCc2ccc3ccccc3c2OCC)ccc2ccccc12` are 111%, 112% and 111%.
On to `COc1ccc2nccc([C@@H](O)CN3CCC(CO)(NCc4cc5ccccc5o4)CC3)c2c1`, for which the inhibition in assay [1] was 7.99%; in assay [2] it was 13.3%; in assay [3], 1.76%.
The corresponding values for `O=C(Nc1ccc(CN2CCOCC2)cc1)c1ccc(-c2ccc(Br)cc2)o1` are 2.45%, 0.46% and -2.23%.
`CN1CCN(c2ccc3[nH]c(-c4ccc(Cc5cc(Cl)ccc5OCc5ccccc5)o4)nc3c2)CC1`: the results for the inhibition in assay [1], in assay [2] and in assay [3] were 1%, 2.32% and 2.2%, respectively.
As to `O=C(CCc1c[nH]cn1)Nc1cccc(-c2ccc(-c3nc4ccccc4[nH]3)s2)c1`, the inhibition in assay [1] came out at 2.18%; in assay [2] it was 4.04%; in assay [3] it was 1.88%.
Regarding `Cc1ccc(NC(=O)c2ccc(CN3CCCN(CCC(C)C)CC3)cc2)cc1C`, the inhibition stood at 14.1% in assay [1], 14.9% in assay [2] and 15.6% in assay [3].
Take `CCn1c(-c2nonc2N)nc2c(-c3ccc(CO)o3)ncc(OCCCN)c21`: the inhibition in assay [1] turned out to be 6.54%; in assay [2] it was 3.21%; in assay [3] it was 5.17%.
The corresponding values for `N#Cc1ccccc1N1CCN(C2CCC(NC(=O)c3n[nH]c4cc(C(F)(F)F)ccc34)CC2)CC1` (centres undefined) are 2.94%, 1.88% and 0.43%.
